Data reported in PubChem BioAssay.
Calls of active or inactive are those of the source. Unless noted, how the calls were made is not given here.

Legend:
[1] = liver-stage malaria parasite load reduction – cell-based, known kinase inhibitor set, luminescence, hepatoma host viability (AID 624392); settings: Plasmodium liver stage in hepatoma cells, luciferase luminescence, concentration not given here; liver cell % of control: measured here: host liver cell viability; parasite % of control: stronger effect = lower value;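 further: infected cells incubated roughly two days before readout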
[2] = altered dexamethasone sensitivity, NF-kB reporter, cell-based, luciferase, IL-1B stimulus (AID 624486); settings: IL-1B + dexamethasone, luminescence; percent of negative control (+Dex): actives lie on both sides, concentration not given here; z-score: measured here: IL-1B alone, no Dex;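 on percent of negative control (+Dex): 100% = mean signal of vehicle control wells on the plate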
[3] = C. elegans survival during P. aeruginosa infection – whole organism (AID 651566);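 further: tested at 14 µM; sign flipped so higher z means a lower ratio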; settings: C. elegans killed by P. aeruginosa, survival ratio
[4] = pro-inflammatory signaling induction in mouse macrophages – cell-based, murine, luminescence (AID 652131); settings: murine macrophage pro-inflammatory reporter, stronger effect = higher value
[5] = biological target: Cellular tumor antigen p53 (Homo sapiens) (UniProt P04637); experiment: GFP-p53 level modulators in HPV16+ cells – imaging, known kinase inhibitor set, EGFP/DsRed ratio (AID 1053116); settings: GFP-p53 stability, stronger effect = higher value; EGFP object count: measured here: GFP-p53 positive objects count;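 further: cells exposed to compounds for 24 h at 37 °C before reading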
Cellular tumor antigen p53 (Homo sapiens), sequence (P04637 whole entry, looked up): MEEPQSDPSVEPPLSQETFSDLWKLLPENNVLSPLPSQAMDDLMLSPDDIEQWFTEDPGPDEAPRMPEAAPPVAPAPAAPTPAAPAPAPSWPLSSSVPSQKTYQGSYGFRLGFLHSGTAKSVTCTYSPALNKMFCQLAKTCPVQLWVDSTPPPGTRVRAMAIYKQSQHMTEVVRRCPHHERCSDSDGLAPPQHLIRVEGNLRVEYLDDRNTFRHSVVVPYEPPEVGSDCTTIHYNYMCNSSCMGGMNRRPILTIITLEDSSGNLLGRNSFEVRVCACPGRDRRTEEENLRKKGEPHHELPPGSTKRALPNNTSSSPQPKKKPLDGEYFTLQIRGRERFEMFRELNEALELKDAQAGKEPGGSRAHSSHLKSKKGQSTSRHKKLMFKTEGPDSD

[6] = inducers of IRF3 signaling, differentiated THP-1 – cell-based, PMA-stimulated THP-1, luminescence (AID 1053176); settings: PMA-differentiated THP-1, IRF3 reporter luminescence; stronger effect = higher value
[7] = MELAS cybrid and Rieske KO viability enhancers – cell-based, MELAS cybrids, Rieske KO mouse fibroblasts, CellTiter-Glo, primary screen (AID 1508586;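 active means mean z-score across replicates of 1.96 or higher in either the MELAS or the Rieske mutant cell line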;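 further: z relative to plate mean and SD of compound and empty wells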); settings: low glucose
[8] = MELAS cybrid survival, CellTiter-Glo 48 h, stronger effect = higher value
[9] = Rieske KO mouse fibroblast survival, CellTiter-Glo 72 h

Row | SMILES | liver cell % of control [1] [%] | parasite % of control [1] | percent of negative control (+Dex) [2] | z-score [2] | z-score [3] | z-score [4] | EGFP object count [5] | EGFP/DsRed ratio [5] | fraction signal [6] | z-score [7, 8] | z-score [7, 9]
1 | Cn1c(-c2nonc2N)nc2cnccc21 | 87.4 | 106% (inactive) | 70.5% (inactive) | -2.13 | -0.36 (inactive) | -0.113 (inactive) | 4.5 | 0.0787 (inactive) | -0.0065 (inactive) | -0.058 (inactive) | -0.308
2 | Nc1ccc(C#Cc2cncnc2Nc2ccc(OCc3cccc(F)c3)c(Cl)c2)cc1 | 98 | 136% (inactive) | 106% (inactive) | 0.915 | -0.52 (inactive) | -0.735 (inactive) | 4 | 0.276 (inactive) | 0.001 (inactive) | -0.813 (inactive) | -0.0706
3 | CN1CCC(n2cnc(-c3ccc(F)cc3)c2-c2ccnc(N)n2)CC1 | 83.2 | 168% (inactive) | 107% (inactive) | 2.09 | 0.34 (inactive) | 3.77 (inactive) | 1.5 | 0.024 (inactive) | -0.004 (inactive) | -0.312 (inactive) | -0.31
4 | Fc1cccc(COc2ccc(Nc3ncncc3C#Cc3ccccc3)cc2Cl)c1 | 87.3 | 98% (inactive) | 85.5% (inactive) | -0.815 | 1.36 (inactive) | -0.904 (inactive) | 4 | 0.0412 (inactive) | -0.002 (inactive) | -0.0898 (inactive) | -0.226
5 | CCn1c(-c2nonc2N)nc2c(C#CCN)ncc(OCCCN)c21 | 63.5 | 112% (inactive) | 85% (inactive) | -0.55 | -0.71 (inactive) | 3.14 (inactive) | 6 | 0.152 (inactive) | -0.008 (inactive) | -0.193 (inactive) | -0.317
6 | O=S(=O)(CCOCc1ccc(-c2ccc3ncnc(Nc4ccc(OCc5cccc(F)c5)c(Cl)c4)c3c2)o1)c1ccccc1 | 105 | 111% (inactive) | 78% (inactive) | -1.27 | -1.41 (inactive) | -0.482 (inactive) | 2 | 0.0356 (inactive) | -0.003 (inactive) | -0.647 (inactive) | -0.248
7 | c1cc(-c2cnn3nc(N4CCOCC4)ccc23)nc(NC2CC2)n1 | 147 | 177% (inactive) | 59.5% (inactive) | -2.65 | -0.225 (inactive) | -1.49 (inactive) | 3.5 | 0.0725 (inactive) | -0.008 (inactive) | 0.731 (inactive) | -0.389
8 | CCn1c(-c2nonc2N)nc2ccc(F)cc21 | 98 | 113% (inactive) | 82.5% (inactive) | -0.655 | -0.725 (inactive) | -0.544 (inactive) | 4 | 0.0296 (inactive) | 0.0105 (inactive) | -0.0553 (inactive) | 0.0939
9 | Cc1ccc(C(=O)NC2CC2)cc1-c1ccc2[nH]ncc2c1 | 103 | 126% (inactive) | 102% (inactive) | 0.41 | 0.325 (inactive) | -0.645 (inactive) | 3.5 | 0.141 (inactive) | 0.0035 (inactive) | -0.239 (inactive) | -0.0886
10 | COC(=O)Nc1nc2ccc(Oc3ccc(NC(=O)Nc4cccc(Br)c4)cc3)cc2[nH]1 | 77.3 | 247% (inactive) | 104% (inactive) | 0.65 | -0.435 (inactive) | 0.412 (inactive) | 6.5 | 0.0884 (inactive) | -0.001 (inactive) | 0.278 (inactive) | -0.0385
11 | COc1cccc(/C=N/Nc2ncnc3c2cnn3-c2cccc(OC)c2)c1 | 96.7 | 107% (inactive) | 91.5% (inactive) | -0.3 | -0.385 (inactive) | 0.307 (inactive) | 9 | 0.222 (inactive) | 0.0045 (inactive) | 0.209 (inactive) | -0.582
12 | Fc1ccc(-c2ncn(CCCN3CCOCC3)c2-c2ccncc2)cc1 | 110 | 145% (inactive) | 98.5% (inactive) | 1.32 | 0.18 (inactive) | -0.092 (inactive) | 4 | 0.0405 (inactive) | -0.0075 (inactive) | -1.02 (inactive) | 0.219
13 | NS(=O)(=O)c1ccc(N=Nc2c(O)[nH]c3ccc(C(=O)NCCc4cnc[nH]4)cc23)cc1 | 82.2 | 110% (inactive) | 85.5% (inactive) | -0.045 | -1.15 (inactive) | -0.108 (inactive) | 7.5 | 0.141 (inactive) | -0.0145 (inactive) | 0.0573 (inactive) | -0.291
14 | Cc1ccc(C(=O)NC2CCCCC2)cc1-c1ccc(C(=O)NCC2CC2)cc1 | 103 | 134% (inactive) | 88.5% (inactive) | 0.05 | 1.71 (inactive) | 0.167 (inactive) | 5.5 | 0.116 (inactive) | -0.007 (inactive) | -0.861 (inactive) | 0.203
